Source: PubChem
A selection: hits, their analogues and other compounds. The true share with any hit is near 10%.
SW480 rerep: inducers of DNA re-replication in SW480 colon cancer cells; SW480 DNA re-replication, Hoechst DNA content imaging, 48 h; Potency, µM (doses to about 46.1 µM), for inactives: top-dose re-replication activation, usual class: activators; hit rate 1.8% among 340,000; AID 624297; also: % of control where 0% means no effect; nearly all actives have a fitted effect of over 55% in size
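250 cells/well; 23 nL cpd via pin tool; 48 hr, 37 C, 5% CO2; Hoechst 40 min; imager read of total nuclear intensity, ex 405/em 500-530 nm.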
VP16 counter: Gal4-VP16 reporter inhibition counter-screen; Drosophila S2 Gal4-VP16 UAS-luciferase, luminescence, 20 h; Potency, µM (series often up to 53.6 µM), inactives show at the highest dose activity, negative = inhibition, actives largely listed as inhibitors; hit rate 3.5% among 310,000;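 also: Gal4-VP16 expression switched on by copper sulfate through the metallothionein promoter; % is scaled to controls: 0 for no effect and ±100 for the full control effect; nearly all actives have a fitted effect of over 50% in size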
RORgamma inh: inhibitors of mouse ROR gamma transcriptional activity | Drosophila S2 Gal4-RORgamma UAS-luciferase reporter, 20 h | AID 2551 | P51450 | Potency, µM (doses to about 53.6 µM), for inactives: at the highest dose activity change, negative = inhibition, hits mostly inhibitors | hit rate 5.4% among 310,000; also: % is scaled to controls: 0 for no effect and ±100 for the full control effect; nearly all actives have a fitted effect of over 60% in size
Target sequence (P51450 whole entry, looked up, the tested form may be a part): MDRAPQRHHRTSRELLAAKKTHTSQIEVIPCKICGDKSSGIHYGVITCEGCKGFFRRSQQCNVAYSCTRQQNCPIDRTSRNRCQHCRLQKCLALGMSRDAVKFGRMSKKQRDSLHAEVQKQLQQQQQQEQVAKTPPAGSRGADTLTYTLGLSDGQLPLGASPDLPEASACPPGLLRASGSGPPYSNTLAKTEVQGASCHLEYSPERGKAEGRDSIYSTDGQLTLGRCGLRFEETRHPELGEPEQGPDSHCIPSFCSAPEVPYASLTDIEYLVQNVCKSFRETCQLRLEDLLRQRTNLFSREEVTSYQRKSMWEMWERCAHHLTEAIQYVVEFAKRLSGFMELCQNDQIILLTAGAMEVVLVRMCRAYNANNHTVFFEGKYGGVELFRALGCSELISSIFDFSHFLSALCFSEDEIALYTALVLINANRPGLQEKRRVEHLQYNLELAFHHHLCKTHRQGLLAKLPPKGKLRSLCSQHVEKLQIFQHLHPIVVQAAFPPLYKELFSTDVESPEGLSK
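Luciferase reporter read in Schneider cells carrying Gal4-RORγ (mouse) and UAS-Photinus luciferase; cells given compound 1 h before 700 uM copper sulfate induction, then incubated 20 h at ambient temperature.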
KB-3-1 tox: KB-3-1 parental cell cytotoxicity; KB-3-1 viability, CellTiter-Glo ATP luminescence, 72 h; Potency, µM (highest dose often 46.1 µM), actives largely listed as cytotoxic; hit rate 1.4% among 400,000; also: % is scaled to controls: 0 for no effect and ±100 for the full control effect; nearly all actives have a fitted effect of over 60% in size
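Here the drug-naive KB-3-1 line serves as comparator for MDR sub-line selectivity; cells received compound titrations, 72 h at 37 °C, then CellTiter-Glo readout.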
KB-V1 cytotox: kills drug-selected multidrug resistant KB-V1 cells; AID 1347076; Potency, µM (titrated, usually from 46.1 µM), actives largely listed as cytotoxic; hit rate 3.4% among 400,000; KB-V1 MDR cells viability, CellTiter-Glo, 72 h; also: % is scaled to controls: 0 for no effect and ±100 for the full control effect; nearly all actives have a fitted effect of over 60% in size
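KB-V1 cells (P-gp-expressing MDR subline of KB-3-1) in phenol-red-free DMEM with 10% FBS were exposed to library compounds over a concentration series for 72 h at 37 degrees C. Viability read by CellTiter-Glo luminescence; concentration-effect curves fitted after normalization.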
MCF10A rereplic: induces DNA re-replication in MCF 10a normal breast cells | MCF 10A DNA re-replication, Hoechst nuclear intensity, 48 h | Potency, µM (highest dose often 46.1 µM), inactives show at the top dose activity, positive = re-replication, actives largely listed as activators | hit rate 2.9% among 350,000; also: % of control where 0% means no effect; nearly all actives have a fitted effect of over 50% in size
Numbers without * were called inactive; [ ] = remark or other dose. Calls follow the shape of the dose curve; as a rule, active = well fitted curve in the direction sought with a large enough effect; inconclusive = small, poorly fitted or top-dose-only effect, or another doubt; inactive = no such curve, though single readings can be large; an effect the other way counts as inactive or inconclusive. Potency is read from the fitted curve at half-maximal effect.

Screening Cc1ccccc1C1C(C#N)=C2N=C(N)c3c(sc4c3CCCCC4)N2C2=C1C(=O)CC(C)(C)C2 (centres undefined) returned SW480 rerep inconclusive, VP16 counter inconclusive, RORgamma inh 12.6µM*, KB-3-1 tox inactive, KB-V1 cytotox inactive and MCF10A rereplic 23.5%.
CC(C)(C)c1ccc(S(=O)(=O)N2CCN(CCC#N)CC2)cc1 was read as SW480 rerep -1.3%, VP16 counter 0.6%, RORgamma inh inconclusive, KB-3-1 tox inactive, KB-V1 cytotox inactive and MCF10A rereplic 0.2%.
For C/C(=N\NC(=O)c1ccccc1Cl)c1ccccn1 the results were SW480 rerep inconclusive, VP16 counter 2.82µM*, RORgamma inh 1.26µM*, KB-3-1 tox inconclusive, KB-V1 cytotox inactive and MCF10A rereplic inconclusive.
Screening O=C(c1ccc(S(=O)(=O)N2CCCC2)cc1)N1CCN(Cc2ccc3c(c2)OCO3)CC1 returned SW480 rerep -4.0%, VP16 counter 1.8%, RORgamma inh -12.4%, KB-3-1 tox inactive, KB-V1 cytotox inconclusive and MCF10A rereplic 0.5%.
For COc1ccc(-c2cnc3c(NC=O)cc(-c4ccccc4)cn23)cc1OC the results were KB-3-1 tox 1.16µM* and KB-V1 cytotox 1.64µM*.
Screening Cc1nc2sc(C(c3ccccc3)N3CCOCC3)c(O)n2n1 (centres undefined) returned SW480 rerep 16.4µM*, VP16 counter -5.6%, RORgamma inh -16.3%, KB-3-1 tox inactive, KB-V1 cytotox inactive and MCF10A rereplic 4.61µM*.
Screening COc1ccccc1C1NC(=O)c2n[nH]c(-c3cccs3)c21 (centres undefined) returned KB-3-1 tox inactive and KB-V1 cytotox inactive.
CNC(=O)c1cc2c(=O)n3cccc(C)c3nc2n(C(C)C)c1=N was read as SW480 rerep inconclusive, VP16 counter 1.5%, RORgamma inh -39.9%, KB-3-1 tox inactive, KB-V1 cytotox inactive and MCF10A rereplic 3.66µM*.
Screening CCn1cc(C(=O)Nc2ccccc2C(=O)OC)c(=O)c2ccc(C)nc21 returned VP16 counter -21.9% and RORgamma inh -16.0%.
For CCOC(=O)C1(Cc2ccc(Cl)cc2)CCN(CCCn2cccn2)CC1 the results were SW480 rerep 9.6%, VP16 counter -3.8%, RORgamma inh -18.6%, KB-3-1 tox inactive, KB-V1 cytotox inactive and MCF10A rereplic 14.9%.
Screening COc1ccc(C(=O)NCC(c2cccnc2)N2CCc3ccccc32)cc1OC (centres undefined) returned KB-3-1 tox inactive and KB-V1 cytotox inactive.
`CCCn1nc(NC(=O)c2ccco2)c2cc3cc(C)ccc3nc21` gave SW480 rerep 18.4µM*, VP16 counter -10.2%, RORgamma inh 37.3%, KB-3-1 tox inactive, KB-V1 cytotox inactive and MCF10A rereplic -0.4%.
`CC(O)c1cccc2cc(C(O)CNC(C)(C)C)oc12` (centres undefined) gave VP16 counter 1.5% and RORgamma inh 0.7%.
For COc1ccc2oc(=O)c(C(=O)Nc3ccccc3C)cc2c1 the results were SW480 rerep -2.4%, VP16 counter inconclusive, RORgamma inh 0.891µM*, KB-3-1 tox inactive, KB-V1 cytotox inactive and MCF10A rereplic 1.5%.
Screening O=C1OC(Nc2cc(Br)cc3cccnc23)c2ccccc21 (centres undefined) returned SW480 rerep 18.7%, VP16 counter 11.2µM*, RORgamma inh inconclusive, KB-3-1 tox inactive, KB-V1 cytotox inactive and MCF10A rereplic 11.1%.
COc1ccc(Cn2c(O)c(/C=N/NC(=O)c3cccnc3)c3ccccc3c2=O)cc1 was read as SW480 rerep inconclusive, VP16 counter 0.2%, RORgamma inh 6.31µM*, KB-3-1 tox inactive, KB-V1 cytotox inactive and MCF10A rereplic inconclusive.
For Cc1cccc(CN2CCN(C3CN(Cc4ccc([N+](=O)[O-])cc4)S(=O)(=O)C3)CC2)c1 (centres undefined) the results were KB-3-1 tox inactive and KB-V1 cytotox inactive.
O=C(CCCCn1c(=O)c2ccccc2n(Cc2ccc(F)cc2)c1=O)NCc1ccco1 was read as SW480 rerep inconclusive, VP16 counter 5.4%, RORgamma inh 26.5%, KB-3-1 tox 11.6µM*, KB-V1 cytotox 5.8µM* and MCF10A rereplic 18.4µM*.
O=C(N/N=C/c1ccccn1)c1ccc(Br)cc1 was read as SW480 rerep inconclusive, VP16 counter 3.16µM*, RORgamma inh 6.31µM*, KB-3-1 tox inactive, KB-V1 cytotox 18.4µM* and MCF10A rereplic inconclusive.
CCn1c(SCc2ccc(Cl)cc2)nc2nc3c(cc2c1=O)CCCC3 was read as SW480 rerep 1.6%, VP16 counter inconclusive, RORgamma inh 12.6µM*, KB-3-1 tox inactive, KB-V1 cytotox inconclusive and MCF10A rereplic inconclusive.
`OCC#CCSc1nnc(-c2ccc(Br)cc2)o1` gave SW480 rerep 1.3%, VP16 counter inconclusive, RORgamma inh inconclusive, KB-3-1 tox inactive, KB-V1 cytotox inconclusive and MCF10A rereplic 3.8%.
O=C(Nc1cccc(Cl)c1)c1cc(N=Nc2ccc([N+](=O)[O-])cc2Cl)ccc1O was read as SW480 rerep 6.0%, VP16 counter inconclusive, RORgamma inh inconclusive, KB-3-1 tox 20.6µM*, KB-V1 cytotox inconclusive and MCF10A rereplic 3.0%.
Screening O=C(N/N=C\c1ccc(COc2ccc([N+](=O)[O-])cc2)o1)c1ccc(Cl)cc1 returned SW480 rerep -2.9%, VP16 counter inconclusive, RORgamma inh 12.6µM*, KB-3-1 tox inactive, KB-V1 cytotox inactive and MCF10A rereplic 26.5%.
`O=C(CCN1CCCCC1)NNC(=S)NC(=O)c1ccc(Br)cc1` gave SW480 rerep -5.0%, VP16 counter 8.91µM*, RORgamma inh 2µM*, KB-3-1 tox inconclusive, KB-V1 cytotox inconclusive and MCF10A rereplic 3.3%.
COc1ccccc1NC(=O)NCc1cccn1Cc1ccccc1 was read as KB-3-1 tox inactive and KB-V1 cytotox inactive.
For CCOc1ccc(C(=O)OCc2cc(=O)n3cc(C)sc3n2)cc1 the results were KB-3-1 tox inactive and KB-V1 cytotox inactive.
CCCSC1=C(C#N)C(c2ccc(OC)cc2)C2=C(CC(C)(C)CC2=O)N1 (centres undefined) was read as SW480 rerep 10.2%, VP16 counter -15.5%, RORgamma inh inconclusive, KB-3-1 tox inactive, KB-V1 cytotox inactive and MCF10A rereplic inconclusive.
CCN(C(=O)c1c(-c2ccccc2Cl)noc1C)C1CCCCC1 was read as SW480 rerep -5.8%, VP16 counter 3.6%, RORgamma inh -5.1%, KB-3-1 tox inactive, KB-V1 cytotox inconclusive and MCF10A rereplic 12.9%.
